# Reference: ChEMBL document CHEMBL4808148, “HDAC6 screening dataset using tau-based substrate in an enzymatic assay yields selective inhibitors and activators” (2021)
# Screen size: about 5,600 compounds; about 390 (7%) showed an effect of 50% or more. The sample as a whole holds a higher share of strong results than the screen did.
# What was measured:
# [1] = biological target: T1, Protein deacetylase HDAC6 (Homo sapiens) (UniProt Q9UBN7); details: at 10 µM
# T1 sequence (whole entry): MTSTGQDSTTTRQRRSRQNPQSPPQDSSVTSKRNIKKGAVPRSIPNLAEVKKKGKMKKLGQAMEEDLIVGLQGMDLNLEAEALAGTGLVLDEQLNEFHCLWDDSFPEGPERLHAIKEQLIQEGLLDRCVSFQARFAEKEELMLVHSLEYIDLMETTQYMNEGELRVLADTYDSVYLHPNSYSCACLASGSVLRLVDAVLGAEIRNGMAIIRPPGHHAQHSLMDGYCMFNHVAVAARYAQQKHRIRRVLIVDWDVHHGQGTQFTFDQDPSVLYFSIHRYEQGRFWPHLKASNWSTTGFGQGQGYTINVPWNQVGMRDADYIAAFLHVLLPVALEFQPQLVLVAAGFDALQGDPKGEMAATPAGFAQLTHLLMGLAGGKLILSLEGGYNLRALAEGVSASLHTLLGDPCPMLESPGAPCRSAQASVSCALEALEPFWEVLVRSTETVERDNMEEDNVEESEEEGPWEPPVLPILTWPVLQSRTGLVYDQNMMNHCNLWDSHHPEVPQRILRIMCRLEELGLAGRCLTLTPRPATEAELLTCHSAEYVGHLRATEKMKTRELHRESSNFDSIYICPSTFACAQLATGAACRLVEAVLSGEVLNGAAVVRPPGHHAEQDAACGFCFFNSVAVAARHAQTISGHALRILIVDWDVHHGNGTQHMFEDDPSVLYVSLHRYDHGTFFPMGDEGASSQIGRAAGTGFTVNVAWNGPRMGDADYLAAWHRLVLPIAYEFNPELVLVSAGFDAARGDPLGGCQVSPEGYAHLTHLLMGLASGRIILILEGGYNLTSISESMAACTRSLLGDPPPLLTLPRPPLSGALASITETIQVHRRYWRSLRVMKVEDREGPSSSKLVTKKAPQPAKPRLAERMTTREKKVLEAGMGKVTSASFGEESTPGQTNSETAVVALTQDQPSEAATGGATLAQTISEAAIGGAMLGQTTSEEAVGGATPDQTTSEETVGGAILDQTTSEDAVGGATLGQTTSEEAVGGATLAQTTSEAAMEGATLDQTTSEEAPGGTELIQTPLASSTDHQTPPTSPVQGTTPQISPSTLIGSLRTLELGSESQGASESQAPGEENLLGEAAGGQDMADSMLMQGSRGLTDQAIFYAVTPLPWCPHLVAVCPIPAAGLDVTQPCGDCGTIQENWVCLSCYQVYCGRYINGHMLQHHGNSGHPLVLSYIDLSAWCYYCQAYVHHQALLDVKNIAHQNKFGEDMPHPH
# [2] = biological target: Protein deacetylase HDAC6 (Homo sapiens) (UniProt Q9UBN7); details: at 10 µM; remark: listed apart in the source
Compound,inhibition [1],inhibition [2]
C[C@@H]1C(=O)O[C@H]2CC34[C@H]5C[C@@H](C(C)(C)C)C36[C@@H](OC(=O)[C@@H]6O)O[C@@]4(C(=O)O5)[C@]21O (some centres undefined),26.8%,
COc1cc(NC(=O)c2cccc(-n3cc(NC(=O)Nc4cccc(C)c4)cn3)c2)cc(OC)c1OC,0.29%,
O=C(CCn1cnc2c(=O)[nH]cnc21)Nc1ccc(C(=O)O)cc1,11.5%,
CC(C)c1cccc2c1OC(C(C)C)C(=S)N2CC(=O)O (centres undefined),33%,
C[C@@H](C1=C(CCN(C)C)Cc2ccccc21)c1ccccn1,-1.4%,
CN1CCC2=C(C1)C(c1ccccc1)c1ccccc12 (centres undefined),-8.99%,
Nc1nc(NC2CC2)c2ncn([C@H]3C=C[C@@H](CO)C3)c2n1,-5.79%,
Nc1nc(OCc2ccccc2)c2nc[nH]c2n1,68.9%,
CC(C)(C)c1ccc(-c2nc3ccccc3[nH]2)cc1,105%,
CC(C)C(=O)OCC(=O)[C@@]12O[C@H](C3CCCCC3)O[C@@H]1C[C@H]1[C@@H]3CCC4=CC(=O)C=C[C@]4(C)[C@H]3[C@@H](O)C[C@@]12C,7.25%,
O=C(O[C@@H]1C[C@@H]2C[C@H]3C[C@H](C1)N2CC3=O)c1c[nH]c2ccccc12,61.3%,
O=C(O)CCCNC(=O)c1cccnc1,28.7%,
CN(C)CC/C=C1\c2ccccc2Sc2ccc(Cl)cc21,91.2%,
CCNCc1cc(C(C)(C)C)c(O)c(C(C)(C)C)c1,36.2%,
CCC[N+]12C3C[C@H](C4C(O)[C@]5(C[C@@H]41)c1ccccc1N(C)[C@@H]35)[C@H](CC)[C@H]2O (some centres undefined),26.3%,
CN1CC[C@@]2(C)c3cc(O)ccc3N(C)[C@H]12,6.94%,
CN1CC[C@@]2(C)c3cc(OC(=O)Nc4ccccc4)ccc3N(C)[C@@H]12,54%,
COc1cn(-c2ccc(-n3cccn3)cc2F)nc(-c2ccnn2-c2ccccc2)c1=O,0%,
CCOC(=O)C1=C(N)Oc2ccc(Br)cc2C1C(C#N)C(=O)OCC (centres undefined),27.8%,
C=CC(=O)N1CCC[C@@H](n2c(=O)n(-c3ccc(Oc4ccccc4)cc3)c3c(N)ncnc32)C1,9.93%,
"VANADATE ION, CHEMBL1163564",,8.48%
CC1(C)OC(=O)C(OCC2CC2)=C1c1ccc(S(C)(=O)=O)cc1,-6.89%,
NC(=O)c1[nH]cnc1O,3.67%,
C[C@H](CCC(=O)O)[C@H]1CC[C@H]2[C@@H]3CC[C@@H]4C[C@H](O)CC[C@]4(C)[C@H]3CC[C@]12C,-5.26%,
CCCCCCOc1nsnc1C1=CCCN(C)C1,21.1%,

Compound,inhibition [1],inhibition [2]
"ESCIN, CHEMBL4594473",,3.89%
"PHENYLMERCURIC ACETATE, CHEMBL1333953",,113%
O=C(C(c1ccccc1)c1ccccc1)N1CCN(CC(O)COc2cccc3ncccc23)CC1 (centres undefined),5.51%,
O=C(O)C1CCC(c2cc3cccnc3c(-c3cccc(F)c3)n2)CC1 (centres undefined),-5.88%,
CSc1ccccc1OCC(O)CNC(C)C (centres undefined),8.76%,
CO[C@H]1/C=C\C=C(/C)C(=O)NC2=CC(=O)C(NCCN(C)C)=C(C[C@@H](C)C[C@H](OC)[C@H](O)[C@@H](C)/C=C(\C)[C@@H]1OC(N)=O)C2=O,6.6%,
COc1ccn2ncc(-c3nc4[nH]nc(NC(=O)c5ccc(F)cc5)c4cc3F)c2c1,1.3%,
C[N+](C)(CF)CCO,0.62%,
O=C(NC1(c2ccccc2)CC1)c1c(CN2CCC(N3CCCCC3)CC2)c(-c2cccc(C(F)(F)F)c2)nc2cc(Br)ccc12,35.2%,
CC(C(=O)O)c1ccc(-c2ccccc2)c(F)c1 (racemic),13.4%,
CCC[S+]([O-])c1ccc2[nH]c(NC(=O)OC)nc2c1 (centres undefined),18.6%,
C[C@@H]([C@H](O)c1ccccc1)N(C)C,-0.94%,
COc1ccc2nc3c(c(N)c2c1)CCCC3,14.7%,
C[C@H](CCC(=O)O)[C@H]1CC[C@H]2[C@@H]3[C@@H](O)C[C@@H]4C[C@H](O)CC[C@]4(C)[C@H]3CC[C@]12C,62.8%,
O=C(O)c1ccccc1NCCc1ccccc1,42.4%,
"GADOTERIDOL, CHEMBL1200593",,-7.04%
O=c1c2ccccc2[se]n1-c1ccccc1,107%,
OC[C@H]1O[C@H](O)C[C@@H](O)[C@@H]1O,-3.53%,
Nc1ncnc2c1c(-c1cnc3[nH]ccc3c1)nn2C1CCCC1,27.2%,
COC(=O)/C=C/C(=O)OCCN1C(=O)CCC1=O,-0.93%,
NCCCC[C@H](N)C(=O)O,-8.14%,
CC(C)c1nnc(-c2ccc(-c3ccccc3)nc2)n1-c1cccc2nonc12,4.02%,
COC1/C=C/OC2(C)Oc3c(C)c(O)c4c(O)c(c(/C=N/N=C/N5CCCCC5)c(O)c4c3C2=O)NC(=O)/C(C)=C\C=C\C(C)C(O)C(C)C(O)C(C)C(OC(C)=O)C1C (centres undefined),5.78%,
CCCCCCCCCCCCCCCCCC(=O)OC[C@@H](O)[C@H]1OC[C@H](O)[C@H]1O,1.06%,
